Results: PubChem BioAssay (NCI)
Compounds without any hit were thinned out: in the full panel of roughly 83,000, 20% have a hit.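 Compound tested at a single concentration for 48 hours in 96-well plates; a percent growth value below 10 was scored as active.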 Active and inactive are the calls of the source.

What follows are compounds tested on NCI-H226 lung (assay: NCI-60 one-dose screen, 48 h (100 = growth as untreated, 0 = no growth, -100 = all killed)). Conditions: 10 µM unless noted.
`Cc1ccc(/C=N/Nc2nc(Nc3ccccc3)nc(-n3nc(C)cc3C)n2)cc1` was tested, and the growth was 46.9% (inactive). With `COc1ccc(/C(C)=C(/c2ccc(OCCCN(C)C)cc2)c2ccc(OC(=O)Cc3ccccc3)cc2)cc1` the growth was 91.5% (inactive). `CCOC(=O)C1=C(NC)OCC1=O` was tested, and the growth was 96.3% (inactive). For `C#CCOc1ccc2ncnc(Nc3cccc(NC(=O)C=C)c3)c2c1`, the growth was 76.2% (inactive). In the case of `COc1cc(-n2cc(-c3cc(O)c(C/C=C(\C)CCC=C(C)C)c(O)c3)nn2)cc2c1O[C@]1(C)CC[C@@H](O)C(C)(C)[C@H]1C2`, the growth was 52.7% (inactive). In the case of `N#C/C(=C\c1ccc(Br)cc1)n1nnc2ccc(F)cc21`, the growth was 2.99% (active). `CCN(CC)CCNC(=O)c1cn2ncnc(Oc3ccc(NC(=O)Nc4ccc(Cl)c(C(F)(F)F)c4)c(F)c3)c2c1C` was tested, and the growth was 73.9% (inactive). In the case of `Cc1nc(N2CCOCC2)sc1S(N)(=O)=O`, the growth was 84.5% (inactive). With `CC(=O)N(N=Nc1ccccc1)c1cccc2ccccc12` the growth was 92.5% (inactive). `Cc1ccc(-c2nc(N3CCNCC3)c3oc(-c4ccccc4)nc3n2)cc1` was tested, and the growth was 110% (inactive). In the case of `Cc1cc2c(O)c(-c3cc(Cl)ccc3Cl)c3sc(=O)oc3c2cc1C`, the growth was 58% (inactive). For `N=C(N)c1ccc(-c2ccc(-c3cc(Cl)cc(Cl)c3)o2)o1`, the growth was 43.9% (inactive). In the case of `CC1=Nc2cnc(Nc3ccc(OCCN4CCCCC4)cc3)nc2Nc2ccccc21`, the growth was 81.3% (inactive). With `Cc1cccnc1NC(=S)Nc1ncccc1C` the growth was 100% (inactive). For `CN1C(=O)/C(=C/c2ccc(C(=O)Nc3ncc(Cc4ccc(Cl)cc4)s3)cc2)SC1=S`, the growth was 71.5% (inactive).
